Active and inactive are the calls of the source. Rule for the calls: active = hit-call score of the fitted dose curve at least 0.9, where 1 is the maximum; inactive = score below 0.9.
Experiments:
[1] = read-out: Cytochrome P450 (CYP1A1), CYP1A1 (gene 1543); test: LTEA_HepaRG_CYP1A1: Life Technologies and Expression Analysis (LTEA) Assay for Cytochrome P450 (CYP1A1) using HepaRG (AID 2283454); conditions: mRNA level, 48 h; actives raise or lower the signal
Method in brief: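 qRT-PCR read-out: CYP1A1 transcript normalized to three housekeeping genes, fitted bidirectionally against 0.5% DMSO vehicle baseline. Human HepaRG cells, 48 h chemical exposure, 8-point half-log series topping at 100 uM.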

[2] = read-out: CFLAR gene, CFLAR (gene 8837); test: LTEA_HepaRG_CFLAR: Life Technologies and Expression Analysis (LTEA) Assay for CFLAR gene using HepaRG (AID 2283455); conditions: mRNA level, 48 h; actives raise or lower the signal
Method in brief: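 Differentiated HepaRG cells in serum-free induction medium were exposed 48 h in duplicate to eight half-log concentrations up to 100 uM in 0.5% DMSO; mRNA measured by TaqMan qRT-PCR, normalized to ACTB, GAPDH, POLR2A; bidirectional fitting versus DMSO.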

[3] = read-out: Forkhead box O1 (FOXO1), FOXO1 (gene 2308); test: LTEA_HepaRG_FOXO1: Life Technologies and Expression Analysis (LTEA) Assay for Forkhead box O1 (FOXO1) using HepaRG (AID 2283456); conditions: mRNA level, 48 h; actives raise or lower the signal
Method in brief: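 Differentiated HepaRG cells, in serum-free induction medium with 0.5% DMSO, exposed 48 h in duplicate to 8-point half-log series from 100 uM. FOXO1 mRNA measured by TaqMan qRT-PCR, normalized to ACTB, GAPDH, POLR2A; bidirectional fit versus DMSO.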

[4] = read-out: growth arrest and DNA damage 45 (GADD45A), GADD45A (gene 1647); test: LTEA_HepaRG_GADD45A: Life Technologies and Expression Analysis (LTEA) Assay for growth arrest and DNA damage 45 (GADD45A) using HepaRG (AID 2283458); conditions: mRNA level, 48 h; actives raise or lower the signal
Method in brief: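 Human HepaRG liver cells are treated in duplicate for 48 h with chemicals in 0.5% DMSO, highest concentration 100 uM. Expression is read by qRT-PCR and analyzed in both directions against vehicle.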

[5] = read-out: Forkhead box O3 (FOXO3), FOXO3 (gene 2309); test: LTEA_HepaRG_FOXO3: Life Technologies and Expression Analysis (LTEA) Assay for Forkhead box O3 (FOXO3) using HepaRG (AID 2283459); conditions: mRNA level, 48 h; actives raise or lower the signal
Method in brief: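 Differentiated human HepaRG cells, 48 h post-plating, exposed in duplicate for 48 h in serum-free induction medium; 8-point half-log series from 100 uM in 0.5% DMSO. FOXO3 mRNA by TaqMan qRT-PCR, normalized to ACTB/GAPDH/POLR2A; bidirectional fit versus DMSO.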

[6] = read-out: ABC Transporter (ABCB1), ABCB1 (gene 5243); test: LTEA_HepaRG_ABCB1: Life Technologies and Expression Analysis (LTEA) Assay for ABC Transporter (ABCB1) using HepaRG (AID 2283460); conditions: mRNA level, 48 h; actives raise or lower the signal
Method in brief: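 HepaRG cells exposed in duplicate for 48 h in serum-free induction medium to eight half-log concentrations up to 100 uM in 0.5% DMSO. ABCB1 mRNA quantified by qRT-PCR, normalised to ACTB, GAPDH and POLR2A; fitted bidirectionally versus DMSO.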

[7] = read-out: growth arrest and DNA damage 45 (GADD45B), GADD45B (gene 4616); test: LTEA_HepaRG_GADD45B: Life Technologies and Expression Analysis (LTEA) Assay for growth arrest and DNA damage 45 (GADD45B) using HepaRG (AID 2283461); conditions: mRNA level, 48 h; actives raise or lower the signal
Method in brief: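 qRT-PCR read-out (Fluidigm TaqMan, housekeeping-normalized) of mRNA change in human HepaRG cells after 48 h chemical exposure; 8-point curve, top 100 uM, half-log steps, 0.5% DMSO vehicle; gain or loss fitted relative to DMSO baseline.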

[8] = read-out: ABC Transporter (ABCB11), ABCB11 (gene 8647); test: LTEA_HepaRG_ABCB11: Life Technologies and Expression Analysis (LTEA) Assay for ABC Transporter (ABCB11) using HepaRG (AID 2283463); conditions: mRNA level, 48 h; actives raise or lower the signal
Method in brief: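 Differentiated human HepaRG cells in serum-free induction medium, dosed in duplicate for 48 h. Eight-point half-log series from 100 uM in 0.5% DMSO; ABCB11 mRNA by qRT-PCR, normalized to ACTB, GAPDH, POLR2A, fitted bidirectionally versus DMSO.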

[9] = read-out: ABC Transporter (ABCC2), ABCC2 (gene 1244); test: LTEA_HepaRG_ABCC2: Life Technologies and Expression Analysis (LTEA) Assay for ABC Transporter (ABCC2) using HepaRG (AID 2283464); conditions: mRNA level, 48 h; actives raise or lower the signal
Method in brief: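 qRT-PCR (TaqMan, Fluidigm array) read-out of ABCC2 mRNA, normalized to three housekeeping genes. Differentiated HepaRG cells were treated 48 h in serum-free induction medium with 8-point half-log series from 100 uM in 0.5% DMSO; curves fitted bidirectionally relative to DMSO.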

[10] = read-out: Broad substrate specificity ATP-binding cassette transporter ABCG2 (Homo sapiens) (UniProt Q9UNQ0); test: LTEA_HepaRG_ABCG2: Life Technologies and Expression Analysis (LTEA) Assay for ABC Transporter (ABCG2) using HepaRG (AID 2283465); conditions: mRNA level, 48 h; actives raise or lower the signal
Method in brief: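 Differentiated HepaRG cells were exposed for 48 h in serum-free induction medium to 8 half-log concentrations, top 100 uM, in 0.5% DMSO. ABCG2 mRNA was measured by qRT-PCR, normalized to ACTB, GAPDH and POLR2A, with bidirectional fitting versus DMSO.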

[11] = read-out: ATP-citrate lyase (ACLY), ACLY (gene 47); test: LTEA_HepaRG_ACLY: Life Technologies and Expression Analysis (LTEA) Assay for ATP-citrate lyase (ACLY) using HepaRG (AID 2283466); conditions: mRNA level, 48 h; actives raise or lower the signal
Method in brief: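 Differentiated HepaRG cells exposed 48 h in serum-free induction medium to eight half-log concentrations up to 100 uM in 0.5% DMSO, duplicates. Transcript measured by Fluidigm TaqMan qRT-PCR, normalized to ACTB, GAPDH, POLR2A; bidirectional fit versus DMSO.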

[12] = read-out: Peroxisomal acyl-coenzyme A oxidase 1 (ACOX1) gene, ACOX1 (gene 51); test: LTEA_HepaRG_ACOX1: Life Technologies and Expression Analysis (LTEA) Assay for Peroxisomal acyl-coenzyme A oxidase 1 (ACOX1) gene using HepaRG (AID 2283467); conditions: mRNA level, 48 h; actives raise or lower the signal
Method in brief: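 HepaRG cells, plated 48 h then switched to serum-free induction medium, were exposed in duplicate for 48 h to 8-point half-log concentrations up to 100 uM in 0.5% DMSO. ACOX1 mRNA was measured by qRT-PCR, normalized to ACTB/GAPDH/POLR2A, and fitted bidirectionally versus DMSO.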

[13] = read-out: Alkaline Phosphatase, Placental (ALPP) gene, ALPP (gene 250); test: LTEA_HepaRG_ALPP: Life Technologies and Expression Analysis (LTEA) Assay for Alkaline Phosphatase, Placental (ALPP) gene using HepaRG (AID 2283468); conditions: mRNA level, 48 h; actives raise or lower the signal
Method in brief: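 qRT-PCR readout of ALPP mRNA (Fluidigm TaqMan), normalized to ACTB/GAPDH/POLR2A, after 48 h chemical exposure of HepaRG cells; 8-point half-log series, top 100 uM, 0.5% DMSO vehicle. Bidirectional curve fit versus DMSO baseline.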

[14] = read-out: Bcl-2 (BAD) gene, BAD (gene 572); test: LTEA_HepaRG_BAD: Life Technologies and Expression Analysis (LTEA) Assay for Bcl-2 (BAD) gene using HepaRG (AID 2283469); conditions: mRNA level, 48 h; actives raise or lower the signal
Method in brief: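 Differentiated HepaRG cells were exposed in duplicate in 0.5% DMSO for 48 h to eight-point half-log concentrations up to 100 uM. BAD mRNA was measured by Fluidigm TaqMan qRT-PCR, normalized to ACTB, GAPDH and POLR2A, and fitted bidirectionally against DMSO.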

[15] = read-out: Bcl-2 (BAX) gene, BAX (gene 581); test: LTEA_HepaRG_BAX: Life Technologies and Expression Analysis (LTEA) Assay for Bcl-2 (BAX) gene using HepaRG (AID 2283470); conditions: mRNA level, 48 h; actives raise or lower the signal
Method in brief: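 Concentration-response endpoint fitted in both directions relative to 0.5% DMSO vehicle. Human HepaRG cultures receive test chemicals for 48 h at up to 100 uM; BAX mRNA is quantified by qRT-PCR against housekeeping genes.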

[16] = read-out: adenosine kinase (ADK) gene, ADK (gene 132); test: LTEA_HepaRG_ADK: Life Technologies and Expression Analysis (LTEA) Assay for adenosine kinase (ADK) gene using HepaRG (AID 2283471); conditions: mRNA level, 48 h; actives raise or lower the signal
Method in brief: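 ADK expression quantified by qRT-PCR, normalised to three housekeeping genes, after 48 h exposure of HepaRG cells to eight concentrations (top 100 uM, half-log steps, duplicate, 0.5% DMSO). Up- or down-regulation fitted relative to vehicle.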

[17] = read-out: Alpha-fetoprotein (AFP) gene, AFP (gene 174); test: LTEA_HepaRG_AFP: Life Technologies and Expression Analysis (LTEA) Assay for Alpha-fetoprotein (AFP) gene using HepaRG (AID 2283472); conditions: mRNA level, 48 h; actives raise or lower the signal
Method in brief: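 After a 48 h plating period, cells are moved to serum-free induction medium and dosed in duplicate (100 uM maximum, half-log dilutions, 0.5% DMSO) for another 48 h. Total RNA goes to TaqMan qRT-PCR; AFP signal is housekeeping-normalized.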

[18] = read-out: BCL2L11 (gene 10018); test: LTEA_HepaRG_BCL2L11: Life Technologies and Expression Analysis (LTEA) Assay for Bcl-2 (BCL2L11) gene using HepaRG (AID 2283473); conditions: mRNA level, 48 h; actives raise or lower the signal
Method in brief: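 HepaRG, 48 h exposure, 8-pt half-log series from 100 uM in 0.5% DMSO, duplicates; qRT-PCR (Fluidigm TaqMan) for BCL2L11, housekeeping-normalized; bidirectional curve fit relative to DMSO baseline.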

[19] = read-out: Apolipoprotein A-V (APOA5) gene, APOA5 (gene 116519); test: LTEA_HepaRG_APOA5: Life Technologies and Expression Analysis (LTEA) Assay for Apolipoprotein A-V (APOA5) gene using HepaRG (AID 2283474); conditions: mRNA level, 48 h; actives raise or lower the signal
Method in brief: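 HepaRG, 48 h chemical exposure in serum-free induction medium, 8-pt half-log series (top 100 uM), 0.5% DMSO vehicle, duplicates. Readout: APOA5 mRNA by qRT-PCR, housekeeping-normalized; bidirectional fit vs DMSO baseline.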

[20] = CEETOX_H295R_TESTO: CeeTox H295R High-throughput Steroidogenesis Assay for Testosterone (TESTO) (AID 2283457); conditions: actives raise or lower the signal
Method in brief: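 Readout: testosterone quantified by HPLC-MS/MS (C18, ESI positive) after MTBE liquid-liquid extraction of culture medium. Cells were H295R, 48 h chemical exposure per OECD 456 with modifications. Gain or loss of signal fitted relative to DMSO.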

Measured: AC50

Broad substrate specificity ATP-binding cassette transporter ABCG2 (Homo sapiens), sequence (Q9UNQ0 whole entry, looked up): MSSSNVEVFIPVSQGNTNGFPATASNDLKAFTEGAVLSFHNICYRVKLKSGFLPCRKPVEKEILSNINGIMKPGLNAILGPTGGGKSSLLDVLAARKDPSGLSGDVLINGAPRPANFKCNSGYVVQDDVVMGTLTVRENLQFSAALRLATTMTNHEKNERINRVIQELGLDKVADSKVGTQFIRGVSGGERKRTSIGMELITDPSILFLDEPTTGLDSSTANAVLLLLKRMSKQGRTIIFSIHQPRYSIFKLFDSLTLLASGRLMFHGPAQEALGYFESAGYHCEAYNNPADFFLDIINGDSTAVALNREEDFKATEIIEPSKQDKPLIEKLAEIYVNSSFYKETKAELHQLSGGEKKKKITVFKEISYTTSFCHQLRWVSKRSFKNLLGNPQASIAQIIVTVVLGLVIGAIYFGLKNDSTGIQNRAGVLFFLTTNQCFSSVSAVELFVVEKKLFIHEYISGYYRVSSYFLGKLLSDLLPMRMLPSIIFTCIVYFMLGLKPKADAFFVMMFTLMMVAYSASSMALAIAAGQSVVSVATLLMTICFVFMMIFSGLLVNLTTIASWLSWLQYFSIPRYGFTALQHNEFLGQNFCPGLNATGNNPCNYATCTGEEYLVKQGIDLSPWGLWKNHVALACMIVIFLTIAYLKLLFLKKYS

O=C1NS(=O)(=O)c2ccccc21
active: [1] 73.2 µM
not listed: [20]
inactive: all other assays above

CS(=O)(=O)c1ccc([C@@H](CC2CCCC2)C(=O)Nc2cnccn2)cc1Cl
active: [4] 9.92 µM | [10] 12.8 µM | [13] 81.2 µM | [15] 41.3 µM | [17] 69.8 µM | [19] 71.2 µM
not listed: [1] | [6] | [8] | [20]
inactive: all other assays above

CCCCc1oc2ccccc2c1C(=O)c1cc(I)c(OCCN(CC)CC)c(I)c1
active: [2] 62.4 µM | [4] 59.1 µM | [7] 59.6 µM | [8] 52.1 µM | [9] 68.8 µM | [10] 61 µM | [11] 59.4 µM | [13] 22.8 µM | [15] 65.2 µM | [17] 11.9 µM | [19] 61.6 µM
inactive: [3] | [5] | [6] | [12] | [14] | [16] | [18]

c1cc[nH]c1
inactive: [20]

CCCCCCCCCCCCOS(=O)(=O)O
active: [1] 61.6 µM | [6] 77.2 µM | [9] 86.2 µM | [15] 50 µM | [17] 77.7 µM
not listed: [8] | [20]
inactive: all other assays above

Oc1cc2ccccc2cc1O
inactive: [20]

OCC(CO)(CBr)CBr
not listed: [20]
inactive: all other assays above

CN(C)CCOC(c1ccccc1)c1ccccc1
active: [11] 81.6 µM | [17] 73.9 µM
not listed: [1] | [20]
inactive: all other assays above

O=C(CCCN1CCC(O)(c2ccc(Cl)cc2)CC1)c1ccc(F)cc1
inactive: [2] | [5] | [7] | [10] | [14] | [16] | [18] | [19]
active: [1] 12.4 µM | [3] 81.2 µM | [4] 75 µM | [6] 85.6 µM | [8] 80.1 µM | [9] 80.7 µM | [11] 32 µM | [12] 67 µM | [13] 36 µM | [15] 81.1 µM | [17] 67.8 µM

CC(=O)Nc1ccc(O)cc1
active: [1] 50 µM
not listed: [20]
inactive: all other assays above

Reference: PubChem BioAssay (EPA / NIEHS)
